# “And” between values parts separate entries of the source, which are not always exact repeats. Equal entries are not always repeated.
# Biological target: Apelin receptor (Homo sapiens) (UniProt P35414)
# Experiment: APJ beta-arrestin recruitment blockade alongside CXCR6 – cell-based, DiscoveRx, panel, CHO-K1, counter-screen for CXCR6 antagonist project, SAR follow-up (AID 651598)
# Settings: CHO-K1 PathHunter beta-arrestin luminescence, antagonist mode; run 1, at 80 µM (top of the series)
# Sequence of Apelin receptor (Homo sapiens) (P35414 whole entry, looked up): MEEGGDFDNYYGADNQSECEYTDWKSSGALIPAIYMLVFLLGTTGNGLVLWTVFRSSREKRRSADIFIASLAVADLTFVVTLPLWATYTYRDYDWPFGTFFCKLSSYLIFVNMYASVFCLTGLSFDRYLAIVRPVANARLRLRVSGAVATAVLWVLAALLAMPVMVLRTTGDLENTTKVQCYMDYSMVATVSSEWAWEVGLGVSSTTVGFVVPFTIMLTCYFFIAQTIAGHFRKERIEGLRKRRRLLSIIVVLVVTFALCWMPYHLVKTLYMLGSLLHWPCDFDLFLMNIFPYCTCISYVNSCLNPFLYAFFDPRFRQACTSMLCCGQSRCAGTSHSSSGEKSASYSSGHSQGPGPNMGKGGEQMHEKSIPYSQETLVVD
row,Compound,inhibition
1,COc1cc(C(=O)NC2CC3CCCC(C2)N3CC(=O)Nc2ccccc2)cc(OC)c1OC (stereo not drawn),-17.1% and -7.52% and 20.1%
2,COc1cc(C(=O)NC2CCN(CC(=O)Nc3ccccc3)CC2)cc(OC)c1OC,-17.6%
3,COc1cc(C(=O)NC2CC3CCC(C2)N3CC(=O)Nc2ccccc2)cc(OC)c1OC (stereo not drawn),15.6% and 6.78%
